For 13 compounds, AC50 and outcome results are on record in PubChem BioAssay (EPA / NIEHS).

Records with an inconclusive call do not appear. Activity calls are given as the source filed them. How the source made its calls: active means hit-call score of the fitted dose curve at least 0.9, where 1 is the maximum; inconclusive means response in the unintended direction; inactive means score below 0.9.

Test [1] has as its target human AMP-activated Protein Kinase, alpha 1 (AMPKa1), PRKAA1 (gene 5562) (UniProt Q13131). The experiment in a line: NVS_ENZ_hAMPKa1: NovaScreen (NVS) Enzymatic Assay for human AMP-activated Protein Kinase, alpha 1 (AMPKa1) (AID 2283130). In short, it runs like this:
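Compounds were screened in duplicate at 25 uM, and those reaching ~30% inhibition were titrated up to 50 uM. The enzyme was recombinant human AMPKα1, and kinase turnover was read by fluorescence/mobility shift 1 h post-dosing as loss of signal versus DMSO.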

Test [2] deals with human Caspase 2 (CASP2), CASP2 (gene 835) (UniProt P42575). Briefly: NVS_ENZ_hCASP2: NovaScreen (NVS) Enzymatic Assay for human Caspase 2 (CASP2) (AID 2283135). In short, it runs like this:
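Single-point duplicate testing at 25 uM preceded concentration series topping at 50 uM. Activity of the recombinant E. coli-derived protease was followed by fluorescent substrate cleavage 1 h post-dosing, relative to DMSO.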

Test [3] addresses human Fibroblast Growth Factor Receptor 1 (FGFR1), FGFR1 (gene 2260) (UniProt P11362). The experiment in a line: NVS_ENZ_hFGFR1: NovaScreen (NVS) Enzymatic Assay for human Fibroblast Growth Factor Receptor 1 (FGFR1) (AID 2283159).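 On AC50: hits lower the signal so potencies describe inhibitors of the kinase.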 In short, it runs like this:
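Cell-free recombinant kinase with fluorescent substrate, product separated by electrophoretic mobility shift; read 1 hour after dosing, loss of signal relative to DMSO. Initial screen in duplicate at 25 uM, actives followed in concentration series.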

For test [4], the target named is human MET Proto-Oncogene, Receptor Tyrosine Kinase (MET), MET (gene 4233) (UniProt P08581). Briefly: NVS_ENZ_hMet: NovaScreen (NVS) Enzymatic Assay for human MET Proto-Oncogene, Receptor Tyrosine Kinase (MET) (AID 2283180). In short, it runs like this:
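Hits from a 25 uM duplicate screen were retested in concentration series up to 50 uM. Enzyme activity was measured by fluorescence after electrophoretic separation of product from substrate, 1 h after compound addition, relative to DMSO.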

Test [5] concerns the target human Tyrosine Protein Kinase Receptor Tie-2 (Tie2), TEK (gene 7010) (UniProt Q02763). Briefly: NVS_ENZ_hTie2: NovaScreen (NVS) Enzymatic Assay for human Tyrosine Protein Kinase Receptor Tie-2 (Tie2) (AID 2283225). In short, it runs like this: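 Substrate and product were separated by mobility shift and detected by fluorescence after a 1-hour reaction with recombinant Tie2. Chemicals passing a 25 uM single-point screen were titrated to a maximum of 50 uM. Results were normalized to DMSO baseline.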

Test [6] addresses rat Oxytocin Receptor (OXT), Oxtr (gene 25342) (UniProt P70536). Briefly: NVS_GPCR_rOXT: NovaScreen (NVS) G Protein-Coupled Receptor Assay for rat Oxytocin Receptor (OXT) (AID 2283330). In short, it runs like this: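 Binding to rat uterine membrane receptor was followed by scintillation counting of filter-trapped radioligand after 1 h. A 25 uM duplicate single-point screen preceded concentration series with a top of 50 uM. Signal loss was analysed relative to DMSO.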

Test [7] deals with human Aurora Kinase A - serine/threonine-protein Kinase 6 (AurA), AURKA (gene 6790) (UniProt O14965). Briefly: NVS_ENZ_hAurA: NovaScreen (NVS) Enzymatic Assay for human Aurora Kinase A - serine/threonine-protein Kinase 6 (AurA) (AID 2283142). In short, it runs like this: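 Recombinant human AurA activity read by fluorescence after mobility-shift separation of product from substrate; 1 hour incubation. Chemicals first run in duplicate at 25 uM, then concentration series to 50 uM if over threshold; fitted relative to DMSO.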

The target in test [8] is human Ephrin type-B Receptor 2 (EphB2), EPHB2 (gene 2048) (UniProt P29323). Briefly: NVS_ENZ_hEphB2: NovaScreen (NVS) Enzymatic Assay for human Ephrin type-B Receptor 2 (EphB2) (AID 2283156). In short, it runs like this: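 Compounds were first tested in duplicate at 25 uM, with hits rerun singly in concentration series up to 50 uM. Enzyme activity on fluorescent substrate was read at 1 h by mobility-shift separation, scored as signal loss relative to DMSO.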

The target of test [9] is human p21 Activated Kinase 4 (PAK4), PAK4 (gene 10298) (UniProt O96013). The experiment in a line: NVS_ENZ_hPAK4: NovaScreen (NVS) Enzymatic Assay for human p21 Activated Kinase 4 (PAK4) (AID 2283189). In short, it runs like this:
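Extracted PAK4 enzyme activity read by fluorescence with mobility-shift separation 1 h after chemical addition. Duplicate single-concentration screen at 25 uM, DMSO as negative control.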

Test [10] deals with human Acetylcholinesterase (AChE), ACHE (gene 43) (UniProt P22303). The experiment in a line: NVS_ENZ_hAChE: NovaScreen (NVS) Enzymatic Assay for human Acetylcholinesterase (AChE) (AID 2283129). In short, it runs like this: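 Actives from a duplicate single-point screen (25 uM) were followed up in concentration series. Enzyme activity read by absorbance (colorimetric) 0.33 hour after dosing, cell-free, normalized to DMSO, with loss of signal scored.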

The target of test [11] is Norway rat Vesicular Monoamine Transporter (VMAT2), neurotransmitter transporter, Slc18a2 (gene 25549) (UniProt Q01827). The experiment in a line: NVS_TR_rVMAT2: NovaScreen (NVS) Transporter Assay for Norway rat Vesicular Monoamine Transporter (VMAT2), neurotransmitter transporter (AID 2283376).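 Further: actives lower the bound radioligand signal below the DMSO level.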 In short, it runs like this:
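Binding endpoint from rat forebrain tissue, cell-free; 1 h incubation; filtered radioligand counted; 25 uM duplicate primary then dose series; DMSO negative control.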

Test [12] deals with Bile acid receptor (Homo sapiens) (UniProt Q96RI1). Briefly: NVS_NR_hFXR_Agonist: NovaScreen (NVS) Nuclear Receptor Binding Assay for human Farnesoid X Receptor Agonism (FXR) (AID 2283347). In short, it runs like this:
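Agonist-mode FXR assay read by time-resolved FRET 1 h after compound addition, using isolated human receptor protein without cells. Duplicate 25 uM single-point primary screen, concentration series for confirmed actives; DMSO as baseline.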

Test [13] deals with human Ephrin type-A Receptor 2 (EphA2), EPHA2 (gene 1969) (UniProt P29317). Briefly: NVS_ENZ_hEphA2: NovaScreen (NVS) Enzymatic Assay for human Ephrin type-A Receptor 2 (EphA2) (AID 2283155). In short, it runs like this:
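Enzyme activity of recombinant EphA2 read by fluorescence after mobility-shift separation, 1 h after dosing. Chemicals first tested at 25 uM (duplicate); those passing threshold run as concentration series, top 50 uM, single replicate, relative to DMSO.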

The target of test [14] is Protein deacetylase HDAC6 (Homo sapiens) (UniProt Q9UBN7). The experiment in a line: NVS_ENZ_hHDAC6: NovaScreen (NVS) Enzymatic Assay for human Histone Deacetylase 6 (HDAC6) (AID 2283164). In short, it runs like this:
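Concentration-response runs up to 50 uM followed a duplicate 25 uM single-point screen. Deacetylase activity of recombinant human HDAC6 read by fluorescence after 1 h, with mobility-shift separation of substrate and product; DMSO as baseline.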

A further test deals with PPP2CA (gene 5515) (UniProt P67775). Briefly: NVS_ENZ_hPPP2CA: NovaScreen (NVS) Enzymatic Assay for human Protein Phosphatase 2 Aatalytic subunit Alpha (PPP2CA) (AID 2283199). In short, it runs like this: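 Cell-free phosphatase activity: fluorescent substrate turnover by recombinant human enzyme, resolved by mobility shift at 1.33 h. Compounds passing the 25 uM duplicate primary screen were rerun in singleton series with a 50 uM top concentration.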

For test [15], the target named is human Matrix Metalloproteinase-1 (MMP1), MMP1 (gene 4312) (UniProt P03956). Briefly: NVS_ENZ_hMMP1: NovaScreen (NVS) Enzymatic Assay for human Matrix Metalloproteinase-1 (MMP1) (AID 2283181). In short, it runs like this: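 Cell-free fluorescent substrate assay of human MMP1, read after 1 h. A single 25 uM duplicate screen was followed by concentration series to a maximum of 50 uM for actives meeting threshold; inhibition analysed against DMSO baseline.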

The test system of test [16] is rat Monoamine Oxidase, MAO-A, Peripheral (MAOAP), gene 29253. Briefly: NVS_ENZ_rMAOAP: NovaScreen (NVS) Enzymatic Assay for rat Monoamine Oxidase, MAO-A, Peripheral (MAOAP) (AID 2283237). In short, it runs like this:
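Scintillation counting tracked MAO-A activity in a cell-free rat liver mitochondrial membrane prep, read 1.17 hours after compound addition. Single-point duplicate testing at 25 uM preceded concentration-response follow-up; activity was fitted relative to DMSO.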

Test [17] concerns the target human Caspase 10 (CASP10), CASP10 (gene 843) (UniProt Q92851). Briefly: NVS_ENZ_hCASP10: NovaScreen (NVS) Enzymatic Assay for human Caspase 10 (CASP10) (AID 2283133). In short, it runs like this: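 Fluorescence-intensity enzyme read-out of E. coli-expressed CASP10 activity, 1 h after compound. Single-point duplicates at 25 uM preceded concentration-response testing (top 50 uM) of hits; inhibition expressed as signal loss versus DMSO.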

Test [18] addresses human Protein Tyrosine Phosphatase Receptor Type C (PTPRC), PTPRC (gene 5788) (UniProt P08575). Briefly: NVS_ENZ_hPTPRC: NovaScreen (NVS) Enzymatic Assay for human Protein Tyrosine Phosphatase Receptor Type C (PTPRC) (AID 2283212). In short, it runs like this: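 Absorbance-based phosphatase activity of human PTPRC protein extracted from yeast was measured 1 h post-dosing. Compounds first tested at 25 uM in duplicate, then those passing threshold in singleton concentration series to 50 uM.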

Test [19] has as its target Voltage-dependent N-type calcium channel subunit alpha-1B (Rattus norvegicus) (UniProt Q02294). The experiment in a line: NVS_IC_rCaChN: NovaScreen (NVS) Ion Channel Assay for rat Calcium Channel, Type N (CaChN) (AID 2283317).
Test [20] has as its target human Phosphatase and Tensin Homolog (PTEN), PTEN (gene 5728) (UniProt P60484). Briefly: NVS_ENZ_hPTEN: NovaScreen (NVS) Enzymatic Assay for human Phosphatase and Tensin Homolog (PTEN) (AID 2283203). In short, it runs like this: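 Loss of fluorescent product signal after mobility-shift separation reports PTEN activity, recombinant human enzyme, 1 h after compound addition. Single 25 uM duplicate screen, then concentration-response on actives; DMSO baseline.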

Sequence of human Aurora Kinase A - serine/threonine-protein Kinase 6 (AurA), AURKA (gene 6790) (O14965 whole entry, looked up): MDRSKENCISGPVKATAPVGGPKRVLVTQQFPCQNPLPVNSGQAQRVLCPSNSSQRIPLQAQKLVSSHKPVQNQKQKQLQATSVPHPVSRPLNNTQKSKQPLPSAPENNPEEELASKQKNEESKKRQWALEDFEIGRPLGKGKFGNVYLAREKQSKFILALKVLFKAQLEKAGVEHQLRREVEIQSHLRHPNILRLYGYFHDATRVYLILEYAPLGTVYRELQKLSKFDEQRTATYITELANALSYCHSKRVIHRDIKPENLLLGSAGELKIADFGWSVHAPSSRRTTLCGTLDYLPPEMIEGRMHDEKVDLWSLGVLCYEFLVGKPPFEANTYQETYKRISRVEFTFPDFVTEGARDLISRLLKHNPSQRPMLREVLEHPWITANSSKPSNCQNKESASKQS
Sequence of Norway rat Vesicular Monoamine Transporter (VMAT2), neurotransmitter transporter, Slc18a2 (gene 25549) (Q01827 whole entry, looked up): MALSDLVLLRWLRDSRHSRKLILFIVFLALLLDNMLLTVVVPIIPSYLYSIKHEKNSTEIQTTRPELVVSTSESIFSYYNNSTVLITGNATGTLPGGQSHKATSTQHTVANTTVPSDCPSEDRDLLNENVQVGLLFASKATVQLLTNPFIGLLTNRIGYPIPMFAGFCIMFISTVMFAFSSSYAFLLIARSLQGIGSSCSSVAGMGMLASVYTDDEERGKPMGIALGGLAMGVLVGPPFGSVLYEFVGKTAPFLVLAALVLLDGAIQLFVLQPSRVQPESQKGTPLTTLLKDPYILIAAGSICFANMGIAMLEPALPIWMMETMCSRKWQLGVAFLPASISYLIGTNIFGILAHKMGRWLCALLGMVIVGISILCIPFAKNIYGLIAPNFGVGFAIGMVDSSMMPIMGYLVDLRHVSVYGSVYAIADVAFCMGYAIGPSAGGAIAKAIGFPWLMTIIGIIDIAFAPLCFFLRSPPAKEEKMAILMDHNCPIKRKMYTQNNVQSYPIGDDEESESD
Sequence of human Caspase 2 (CASP2), CASP2 (gene 835) (P42575 whole entry, looked up): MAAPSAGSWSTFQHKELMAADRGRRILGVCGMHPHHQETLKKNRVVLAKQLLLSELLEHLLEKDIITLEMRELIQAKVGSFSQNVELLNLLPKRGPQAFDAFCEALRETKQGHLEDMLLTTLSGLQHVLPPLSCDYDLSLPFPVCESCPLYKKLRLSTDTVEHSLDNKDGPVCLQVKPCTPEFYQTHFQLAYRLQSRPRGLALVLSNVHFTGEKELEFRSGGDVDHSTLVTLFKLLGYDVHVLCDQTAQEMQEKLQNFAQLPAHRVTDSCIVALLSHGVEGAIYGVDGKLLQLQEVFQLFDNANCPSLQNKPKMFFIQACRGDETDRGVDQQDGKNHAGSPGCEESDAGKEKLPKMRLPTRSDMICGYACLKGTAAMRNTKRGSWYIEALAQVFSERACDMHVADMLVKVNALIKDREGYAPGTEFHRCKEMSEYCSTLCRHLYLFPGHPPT
Sequence of human AMP-activated Protein Kinase, alpha 1 (AMPKa1), PRKAA1 (gene 5562) (Q13131 whole entry, looked up): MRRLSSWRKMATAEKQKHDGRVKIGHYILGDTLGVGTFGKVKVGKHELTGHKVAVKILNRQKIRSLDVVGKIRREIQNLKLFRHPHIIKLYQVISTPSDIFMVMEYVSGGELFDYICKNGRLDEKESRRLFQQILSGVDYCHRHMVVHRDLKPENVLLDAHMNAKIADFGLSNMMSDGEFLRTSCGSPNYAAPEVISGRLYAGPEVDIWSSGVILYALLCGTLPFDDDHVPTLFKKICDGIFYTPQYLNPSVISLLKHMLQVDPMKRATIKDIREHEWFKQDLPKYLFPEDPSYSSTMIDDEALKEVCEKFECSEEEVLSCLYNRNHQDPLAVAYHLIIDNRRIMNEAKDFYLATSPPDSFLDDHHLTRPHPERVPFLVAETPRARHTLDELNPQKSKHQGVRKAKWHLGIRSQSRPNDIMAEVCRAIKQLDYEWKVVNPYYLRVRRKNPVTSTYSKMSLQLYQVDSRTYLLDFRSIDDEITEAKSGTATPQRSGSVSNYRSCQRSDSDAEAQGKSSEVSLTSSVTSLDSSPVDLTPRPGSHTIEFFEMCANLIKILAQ
Sequence of human Tyrosine Protein Kinase Receptor Tie-2 (Tie2), TEK (gene 7010) (Q02763 whole entry, looked up): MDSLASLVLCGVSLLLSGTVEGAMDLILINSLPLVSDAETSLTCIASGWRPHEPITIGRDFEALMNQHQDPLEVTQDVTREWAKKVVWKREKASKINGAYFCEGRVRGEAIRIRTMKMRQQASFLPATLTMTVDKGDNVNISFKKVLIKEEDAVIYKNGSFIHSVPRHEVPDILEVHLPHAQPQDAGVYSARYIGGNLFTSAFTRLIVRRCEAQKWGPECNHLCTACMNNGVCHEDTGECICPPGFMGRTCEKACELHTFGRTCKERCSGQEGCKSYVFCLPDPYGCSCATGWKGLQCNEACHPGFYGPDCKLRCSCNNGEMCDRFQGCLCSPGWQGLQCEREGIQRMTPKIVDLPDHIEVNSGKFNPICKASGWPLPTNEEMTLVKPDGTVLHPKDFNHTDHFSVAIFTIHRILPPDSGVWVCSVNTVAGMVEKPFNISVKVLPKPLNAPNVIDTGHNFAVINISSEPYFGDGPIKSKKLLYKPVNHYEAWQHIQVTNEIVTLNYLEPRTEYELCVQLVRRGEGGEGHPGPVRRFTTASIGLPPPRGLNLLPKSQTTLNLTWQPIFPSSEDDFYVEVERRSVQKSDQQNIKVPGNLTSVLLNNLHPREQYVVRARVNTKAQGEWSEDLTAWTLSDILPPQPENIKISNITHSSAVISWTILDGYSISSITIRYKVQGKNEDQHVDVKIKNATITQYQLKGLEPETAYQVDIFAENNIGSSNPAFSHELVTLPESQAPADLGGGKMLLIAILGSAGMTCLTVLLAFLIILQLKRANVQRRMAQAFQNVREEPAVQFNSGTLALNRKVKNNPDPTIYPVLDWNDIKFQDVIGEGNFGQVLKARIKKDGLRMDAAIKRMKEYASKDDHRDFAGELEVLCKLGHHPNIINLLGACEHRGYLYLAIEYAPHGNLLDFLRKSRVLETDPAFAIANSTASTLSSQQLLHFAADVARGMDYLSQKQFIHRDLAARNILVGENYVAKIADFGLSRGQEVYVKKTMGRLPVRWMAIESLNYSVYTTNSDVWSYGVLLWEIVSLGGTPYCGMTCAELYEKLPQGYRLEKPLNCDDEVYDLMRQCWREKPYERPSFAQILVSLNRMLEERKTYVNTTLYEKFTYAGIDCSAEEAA
Sequence of human MET Proto-Oncogene, Receptor Tyrosine Kinase (MET), MET (gene 4233) (P08581 whole entry, looked up): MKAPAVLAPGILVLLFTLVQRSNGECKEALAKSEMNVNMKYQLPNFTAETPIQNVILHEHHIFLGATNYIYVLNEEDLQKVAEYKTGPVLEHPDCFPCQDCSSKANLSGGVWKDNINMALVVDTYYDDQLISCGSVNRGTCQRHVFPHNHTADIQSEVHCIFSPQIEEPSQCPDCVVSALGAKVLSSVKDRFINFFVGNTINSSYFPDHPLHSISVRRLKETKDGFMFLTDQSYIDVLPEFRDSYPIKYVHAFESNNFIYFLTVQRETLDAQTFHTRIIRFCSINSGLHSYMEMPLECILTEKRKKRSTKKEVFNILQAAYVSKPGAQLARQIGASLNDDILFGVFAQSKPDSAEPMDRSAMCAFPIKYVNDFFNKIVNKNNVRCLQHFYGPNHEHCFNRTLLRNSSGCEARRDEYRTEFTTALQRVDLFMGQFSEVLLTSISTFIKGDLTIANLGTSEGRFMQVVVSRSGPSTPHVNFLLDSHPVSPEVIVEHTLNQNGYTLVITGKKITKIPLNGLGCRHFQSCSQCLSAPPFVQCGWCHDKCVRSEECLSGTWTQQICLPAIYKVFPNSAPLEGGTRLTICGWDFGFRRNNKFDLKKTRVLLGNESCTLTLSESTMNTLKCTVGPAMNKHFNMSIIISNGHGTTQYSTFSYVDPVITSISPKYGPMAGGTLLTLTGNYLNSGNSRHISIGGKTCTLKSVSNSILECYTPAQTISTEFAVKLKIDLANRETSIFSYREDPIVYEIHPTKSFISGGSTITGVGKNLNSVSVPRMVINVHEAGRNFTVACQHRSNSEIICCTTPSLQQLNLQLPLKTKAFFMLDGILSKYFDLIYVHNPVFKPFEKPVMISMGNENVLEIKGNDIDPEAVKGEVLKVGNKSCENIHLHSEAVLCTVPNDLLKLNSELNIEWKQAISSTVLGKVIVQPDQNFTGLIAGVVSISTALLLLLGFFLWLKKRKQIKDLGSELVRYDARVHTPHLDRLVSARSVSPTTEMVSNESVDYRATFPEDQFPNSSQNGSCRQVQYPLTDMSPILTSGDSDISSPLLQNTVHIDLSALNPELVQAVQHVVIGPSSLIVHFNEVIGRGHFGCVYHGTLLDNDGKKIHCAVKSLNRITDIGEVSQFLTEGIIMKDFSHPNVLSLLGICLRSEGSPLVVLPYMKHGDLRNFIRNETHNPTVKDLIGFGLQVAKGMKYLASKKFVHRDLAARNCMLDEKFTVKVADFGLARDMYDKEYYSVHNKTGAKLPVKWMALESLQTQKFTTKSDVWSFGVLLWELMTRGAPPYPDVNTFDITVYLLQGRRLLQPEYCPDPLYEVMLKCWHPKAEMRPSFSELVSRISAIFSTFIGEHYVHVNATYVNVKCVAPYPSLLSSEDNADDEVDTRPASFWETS
Sequence of human Acetylcholinesterase (AChE), ACHE (gene 43) (P22303 whole entry, looked up): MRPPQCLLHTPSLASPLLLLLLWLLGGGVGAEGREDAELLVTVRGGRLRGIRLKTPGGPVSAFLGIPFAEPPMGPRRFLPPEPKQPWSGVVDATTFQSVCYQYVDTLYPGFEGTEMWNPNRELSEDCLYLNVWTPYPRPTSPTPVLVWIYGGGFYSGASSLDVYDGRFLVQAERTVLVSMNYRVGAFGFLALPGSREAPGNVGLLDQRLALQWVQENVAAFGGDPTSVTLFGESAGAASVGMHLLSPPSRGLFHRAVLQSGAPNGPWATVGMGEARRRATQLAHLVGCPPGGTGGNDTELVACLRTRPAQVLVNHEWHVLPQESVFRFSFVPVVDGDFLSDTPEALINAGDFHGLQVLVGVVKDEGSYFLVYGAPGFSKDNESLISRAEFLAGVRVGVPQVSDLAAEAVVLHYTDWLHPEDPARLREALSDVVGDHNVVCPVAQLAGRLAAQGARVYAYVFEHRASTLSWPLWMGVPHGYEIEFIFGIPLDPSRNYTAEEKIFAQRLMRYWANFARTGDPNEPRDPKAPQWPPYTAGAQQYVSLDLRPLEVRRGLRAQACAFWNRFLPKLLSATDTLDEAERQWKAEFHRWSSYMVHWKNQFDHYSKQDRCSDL

With `CCN(CC)C(=O)c1cc(S(=O)(=O)Cc2ccccc2)c(N2CCC(c3ccccc3)CC2)cc1N(CC)CCN(C)C`, the AC50 in [1] is 34.9 µM (active); in test [6], 6.13 µM (active). In addition, the compound was called inactive in test [2], in test [3], in test [4] and in [5].
As for `Cc1[nH]nc2c1N=C(c1ccccc1Cl)c1cc([N+](=O)[O-])ccc1N2`, the AC50 is 17 µM (active) in test [1], 0.00702 µM (active) in test [7], 41.4 µM (active) in test [3] and 9.53 µM (active) in test [9]. Moreover, the call in [8] and in test [5] was inactive.
As to `COc1ccc(-n2nc(C(F)F)cc2-c2ccc(S(C)=O)cc2)cc1` (stereo not given), the result in test [10] and in test [9] was inactive. In test [11], the AC50 is 4.96 µM (active).
Consider `COc1cc(C(C)C)c2c(c1)S(=O)(=O)N(COc1cc(=O)n3cccc(OCCN4CCCCC4)c3n1)C2=O`, for which the AC50 in [10] is 5.52 µM (active). Besides, in test [12], the compound was classed as inactive.
Turning to `O=C(c1ccc(OCCN2CCCCC2)cc1)c1c(-c2ccc(O)cc2)sc2cc(O)ccc12`, the AC50 in [10] is 0.0103 µM (active); in [1], 18.9 µM (active); in [3], 36.2 µM (active); in test [5] it was 31 µM (active); in test [11], 0.563 µM (active). For the same compound, the call in test [7] and in test [9] was inactive.
Regarding `Cc1ccc(N)cc1O`, the compound was classed as inactive in test [1], in test [7], in test [8], in test [3], in [14] and in [4]. The compound was called inactive (in the test with PPP2CA (gene 5515); in test [5]). Besides, the AC50 in [13] is 18.1 µM (active).
For `CS(=O)(=O)c1ccc([C@@H](CC2CCCC2)C(=O)Nc2cnccn2)cc1Cl`, in [10], the compound was called inactive. For the same compound, in [11], the AC50 was 7.12 µM (active).
For `CNS(=O)(=O)c1cc(C(=O)N2CCC(CCN3C4CCC3CC(n3c(C)nc5ccccc53)C4)(c3cccc(F)c3)CC2)c(Cl)cc1F` (stereo not given), the result in test [10], in test [13], in [4] and in test [16] was inactive. For the same compound, the results for the AC50 in test [1] and in test [15] were 36 µM (active) and 16.7 µM (active), respectively.
Consider `O=C(O)CCCCC(=O)O`, for which, in test [1], the call was inactive. Moreover, in [17], the AC50 was 11.4 µM (active).
In the case of `O=C(OC[C@H]1O[C@@H](OC(=O)c2cc(O)c(O)c(OC(=O)c3cc(O)c(O)c(O)c3)c2)[C@H](OC(=O)c2cc(O)c(O)c(OC(=O)c3cc(O)c(O)c(O)c3)c2)[C@@H](OC(=O)c2cc(O)c(O)c(OC(=O)c3cc(O)c(O)c(O)c3)c2)[C@@H]1OC(=O)c1cc(O)c(O)c(OC(=O)c2cc(O)c(O)c(O)c2)c1)c1cc(O)c(O)c(OC(=O)c2cc(O)c(O)c(O)c2)c1`, the AC50 in [10] was 0.644 µM (active); in test [2] it was 4.65 µM (active). Besides, in test [11], the result was inactive.
In the case of `Cn1c(=O)cc(Oc2ccc(F)cc2F)c2cnc(NCC(C)(C)O)nc21`, the AC50 in [10] was 17.3 µM (active). Also, the outcome in test [14] was inactive.
In the case of `CS(=O)(=O)c1ccc([C@@H](C[C@H]2CCC(=O)C2)C(=O)Nc2cnccn2)cc1Cl`, the result in test [10] and in test [19] was inactive. Further, the concentration at half-maximal activity (AC50) in test [18] is 16.6 µM (active).
In the case of `NC(=O)N(O)[C@@H]1C=C[C@H](Oc2cccc(Oc3ccc(F)cc3)c2)C1`, the compound was called inactive in [10], in test [2], in test [3] and in test [20].

As a reminder, the AC50 is the midpoint of the concentration-response curve, whichever way the signal moves.
